Assay results as given in publication PMC7826789 (International Journal of Molecular Sciences, 2021).

What was measured:
Details in all cases: Compound Concentration (nM):1000
[1] = test system: ROCK2
[2] = test system: ROS1
[3] = test system: RPS6KA4(Kin.Dom.1-N-terminal)
[4] = test system: RPS6KA4(Kin.Dom.2-C-terminal)
[5] = test system: RPS6KA5(Kin.Dom.1-N-terminal)
[6] = test system: RPS6KA5(Kin.Dom.2-C-terminal)
[7] = test system: T1, RSK1(Kin.Dom.1-N-terminal)
T1 construct: gene RPS6KA1

[8] = test system: T2, RSK1(Kin.Dom.2-C-terminal)
T2 construct: gene RPS6KA1

[9] = test system: T3, RSK2(Kin.Dom.1-N-terminal)
T3 construct: gene RPS6KA3

[10] = test system: T4, RSK2(Kin.Dom.2-C-terminal)
T4 construct: gene RPS6KA3

[11] = test system: T5, RSK3(Kin.Dom.1-N-terminal)
T5 construct: gene RPS6KA2

[12] = test system: T6, RSK3(Kin.Dom.2-C-terminal)
T6 construct: gene RPS6KA2

[13] = test system: T7, RSK4(Kin.Dom.1-N-terminal)
T7 construct: gene RPS6KA6

[14] = test system: T8, RSK4(Kin.Dom.2-C-terminal)
T8 construct: gene RPS6KA6

[15] = test system: T9, S6K1
T9 construct: gene RPS6KB1

[16] = test system: SBK1
[17] = test system: SGK2
[18] = test system: SGK3
[19] = test system: T10, SGK
T10 construct: gene SGK1

[20] = test system: SIK2
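Further: KINOMEscan scanMAX binding as percent activity remaining versus control; lower means stronger binding.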

## CN(C)c1cc2c(Nc3ccc4c(cnn4Cc4ccccc4)c3)ncnc2cn1 [GW282974X]
[1]
  Percent Control: 96%
[2]
  Percent Control: 100%
[3]
  Percent Control: 93%
[4]
  Percent Control: 89%
[5]
  Percent Control: 100%
[6]
  Percent Control: 92%
[7]
  Percent Control: 97%
[8]
  Percent Control: 100%
[9]
  Percent Control: 95%
[10]
  Percent Control: 100%
[11]
  Percent Control: 100%
[12]
  Percent Control: 93%
[13]
  Percent Control: 75%
[14]
  Percent Control: 74%
[15]
  Percent Control: 95%
[16]
  Percent Control: 100%
[17]
  Percent Control: 99%
[18]
  Percent Control: 99%
[19]
  Percent Control: 98%
[20]
  Percent Control: 71%

## COc1cc(C=NNc2ncnc3c2cnn3-c2ccccc2)ccc1O [GW513184X]
[1]
  Percent Control: 88%
[2]
  Percent Control: 99%
[3]
  Percent Control: 100%
[4]
  Percent Control: 82%
[5]
  Percent Control: 100%
[6]
  Percent Control: 85%
[7]
  Percent Control: 100%
[8]
  Percent Control: 100%
[9]
  Percent Control: 88%
[10]
  Percent Control: 71%
[11]
  Percent Control: 100%
[12]
  Percent Control: 100%
[13]
  Percent Control: 90%
[14]
  Percent Control: 100%
[15]
  Percent Control: 100%
[16]
  Percent Control: 100%
[17]
  Percent Control: 66%
[18]
  Percent Control: 85%
[19]
  Percent Control: 50%
[20]
  Percent Control: 61%

## NS(=O)(=O)c1ccc(Nc2ncc(-c3ccccc3)o2)cc1 [GW572399X]
[1]
  Percent Control: 91%
[2]
  Percent Control: 100%
[3]
  Percent Control: 100%
[4]
  Percent Control: 89%
[5]
  Percent Control: 100%
[6]
  Percent Control: 100%
[7]
  Percent Control: 100%
[8]
  Percent Control: 100%
[9]
  Percent Control: 98%
[10]
  Percent Control: 98%
[11]
  Percent Control: 100%
[12]
  Percent Control: 100%
[13]
  Percent Control: 96%
[14]
  Percent Control: 100%
[15]
  Percent Control: 100%
[16]
  Percent Control: 100%
[17]
  Percent Control: 93%
[18]
  Percent Control: 60%
[19]
  Percent Control: 48%
[20]
  Percent Control: 100%

## CC1=C(C(=O)Nc2ccc3[nH]ncc3c2)C(c2ccc3ccccc3c2)CC(=O)N1 (centres unmarked) [GSK270822A]
[1]
  Percent Control: 0%
[2]
  Percent Control: 81%
[3]
  Percent Control: 100%
[4]
  Percent Control: 91%
[5]
  Percent Control: 100%
[6]
  Percent Control: 64%
[7]
  Percent Control: 91%
[8]
  Percent Control: 99%
[9]
  Percent Control: 72%
[10]
  Percent Control: 75%
[11]
  Percent Control: 84%
[12]
  Percent Control: 100%
[13]
  Percent Control: 67%
[14]
  Percent Control: 95%
[15]
  Percent Control: 67%
[16]
  Percent Control: 48%
[17]
  Percent Control: 69%
[18]
  Percent Control: 42%
[19]
  Percent Control: 69%
[20]
  Percent Control: 86%

## C/C(Nc1ccc(S(N)(=O)=O)cc1)=C1/C(=O)Nc2ccccc21 [GW335962X]
[1]
  Percent Control: 69%
[2]
  Percent Control: 76%
[3]
  Percent Control: 96%
[4]
  Percent Control: 85%
[5]
  Percent Control: 100%
[6]
  Percent Control: 100%
[7]
  Percent Control: 100%
[8]
  Percent Control: 92%
[9]
  Percent Control: 52%
[10]
  Percent Control: 89%
[11]
  Percent Control: 83%
[12]
  Percent Control: 82%
[13]
  Percent Control: 47%
[14]
  Percent Control: 86%
[15]
  Percent Control: 60%
[16]
  Percent Control: 100%
[17]
  Percent Control: 71%
[18]
  Percent Control: 26%
[19]
  Percent Control: 21%
[20]
  Percent Control: 90%

## COc1cc(N2CCN(C(C)C)CC2)ccc1Nc1nc(Nc2ccc(F)cc2C(=O)NC[C@@H](O)CO)c2cc[nH]c2n1 [GSK1392956A]
[1]
  Percent Control: 100%
[2]
  Percent Control: 52%
[3]
  Percent Control: 100%
[4]
  Percent Control: 33%
[5]
  Percent Control: 100%
[6]
  Percent Control: 47%
[7]
  Percent Control: 27%
[8]
  Percent Control: 78%
[9]
  Percent Control: 5.7%
[10]
  Percent Control: 100%
[11]
  Percent Control: 67%
[12]
  Percent Control: 72%
[13]
  Percent Control: 55%
[14]
  Percent Control: 86%
[15]
  Percent Control: 94%
[16]
  Percent Control: 64%
[17]
  Percent Control: 100%
[18]
  Percent Control: 91%
[19]
  Percent Control: 99%
[20]
  Percent Control: 100%

## COC(=O)Nc1nc2ccc(Oc3ccc(NC(=O)Nc4cc(C(F)(F)F)ccc4F)cc3)cc2s1.Cl [GW693917A]
[1]
  Percent Control: 86%
[2]
  Percent Control: 95%
[3]
  Percent Control: 100%
[4]
  Percent Control: 80%
[5]
  Percent Control: 100%
[6]
  Percent Control: 100%
[7]
  Percent Control: 99%
[8]
  Percent Control: 94%
[9]
  Percent Control: 98%
[10]
  Percent Control: 86%
[11]
  Percent Control: 65%
[12]
  Percent Control: 91%
[13]
  Percent Control: 76%
[14]
  Percent Control: 79%
[15]
  Percent Control: 54%
[16]
  Percent Control: 100%
[17]
  Percent Control: 80%
[18]
  Percent Control: 78%
[19]
  Percent Control: 87%
[20]
  Percent Control: 68%

## Cl.O=C(Nc1ccc(Oc2ccc3[nH]c(NC(=O)c4ccccc4)nc3c2)cc1)Nc1cc(C(F)(F)F)ccc1F [GW709042A]
[1]
  Percent Control: 85%
[2]
  Percent Control: 67%
[3]
  Percent Control: 100%
[4]
  Percent Control: 77%
[5]
  Percent Control: 100%
[6]
  Percent Control: 88%
[7]
  Percent Control: 100%
[8]
  Percent Control: 100%
[9]
  Percent Control: 100%
[10]
  Percent Control: 90%
[11]
  Percent Control: 100%
[12]
  Percent Control: 100%
[13]
  Percent Control: 99%
[14]
  Percent Control: 100%
[15]
  Percent Control: 52%
[16]
  Percent Control: 100%
[17]
  Percent Control: 100%
[18]
  Percent Control: 90%
[19]
  Percent Control: 100%
[20]
  Percent Control: 100%

## NS(=O)(=O)c1ccc(N/N=C2\C(=O)Nc3ccc(-c4cnco4)cc32)cc1 [GW276655]
[1]
  Percent Control: 2.5%
[2]
  Percent Control: 96%
[3]
  Percent Control: 65%
[4]
  Percent Control: 94%
[5]
  Percent Control: 97%
[6]
  Percent Control: 39%
[7]
  Percent Control: 100%
[8]
  Percent Control: 100%
[9]
  Percent Control: 79%
[10]
  Percent Control: 79%
[11]
  Percent Control: 100%
[12]
  Percent Control: 87%
[13]
  Percent Control: 61%
[14]
  Percent Control: 90%
[15]
  Percent Control: 100%
[16]
  Percent Control: 76%
[17]
  Percent Control: 76%
[18]
  Percent Control: 53%
[19]
  Percent Control: 38%
[20]
  Percent Control: 100%

## NS(=O)(=O)c1ccc(N/N=C2\C(=O)Nc3ccc(C(=O)NCc4ccncc4)cc32)cc1 [GW300657X]
[1]
  Percent Control: 56%
[2]
  Percent Control: 100%
[3]
  Percent Control: 87%
[4]
  Percent Control: 42%
[5]
  Percent Control: 100%
[6]
  Percent Control: 19%
[7]
  Percent Control: 94%
[8]
  Percent Control: 83%
[9]
  Percent Control: 79%
[10]
  Percent Control: 87%
[11]
  Percent Control: 100%
[12]
  Percent Control: 80%
[13]
  Percent Control: 56%
[14]
  Percent Control: 80%
[15]
  Percent Control: 78%
[16]
  Percent Control: 37%
[17]
  Percent Control: 81%
[18]
  Percent Control: 12%
[19]
  Percent Control: 36%
[20]
  Percent Control: 100%
